Experimental findings from PubChem BioAssay (NCI) are described below.

Values joined by “and” are separate entries in the source; they are usually repeats but may differ in a detail not shown here. Equal entries are not always repeated. The panel holds about 79,000 compounds, 15% with a hit somewhere; the sample as a whole holds those more often. Unmarked numbers belong to inactive results. Active and inactive are the calls of the source. Cut-off read from the data, not from the text of the source: active = growth inhibition above about 70%; inactive = the rest.

The assay is described as follows: NCI Yeast Anticancer Drug Screen. Data for the cln2 rad14 strain (AID 165).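 Note: 0% = growth equal to vehicle treated cultures.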 The following applies: S. cerevisiae cln2 rad14 strain, at 50.0 µM, active compounds read high. The essentials:
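The screen exposed genetically defined yeast (cln2 rad14) to test compounds and scored growth inhibition relative to vehicle-treated controls.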
On to `O=C(O)CP(=O)(O)O`, for which the growth inhibition was -2.2% and -19.4%.

On to `CCOP(=O)(OCC)c1cc2cc(O)ccc2oc1=O`, for which the growth inhibition was 2.75%.

As for `C[N+](C)(C)NP(=O)(N[N+](C)(C)C)Oc1ccccc1`, the growth inhibition is 20.8%.

In the case of `OC(CN(C1CCCCC1)C1CCCCC1)c1ccc(Cl)c(Cl)c1` (configuration not stated), the growth inhibition is -36%.

As for `C#CC1(O)CCC(C(C)(C)C)CC1` (configuration not stated), the growth inhibition was 7.3% and -22.6% and 7.2%.

Turning to `CC1(C)C=C(NC(=O)N2CC2)C(C)(C)N1O`, the growth inhibition is 9.75%.

Turning to `CC(=O)OC1(C#N)CC2OC1C1NC21` (configuration not stated), the growth inhibition was 8.8%.

Regarding `Cc1ccc(S(=O)(=O)NNP(Br)(c2ccccc2)(c2ccccc2)c2ccccc2)cc1`, the growth inhibition was -0.75%.

`Cc1cccc(-n2c(C)nc3ccccc3c2=O)c1C`: the growth inhibition is -2.6%.

As for `O=c1c2ccccc2sc2c1c(N(CCCl)CCCl)cc1ccccc12`, the growth inhibition is 17.5%.

For `Oc1cccc2cccnc12.[Cr]`, the growth inhibition is -7%.

In the case of `O=C1NC2(CCCCC2)C(=O)N1CCCCCN(CCCl)CCCl`, the growth inhibition was -25.4%.

On to `CC1c2[nH]c3ccccc3c2CCN1C` (configuration not stated), for which the growth inhibition was 13.5%.

Consider `CC1(C)N=C(N)N=C(N)N1c1ccc(CCCCc2ccccc2S(=O)(=O)F)c(Cl)c1`, for which the growth inhibition is 99.4% (active).

Consider `S=c1[nH]c2ccccc2[nH]1.[Zn+2]`, for which the growth inhibition is 10.2%.

Regarding `O=S1(N2CC2)=NP(N2CC2)(N2CC2)=NP(N2CC2)(N2CC2)=N1` (configuration not stated), the growth inhibition is 11.2%.

As to `Nc1cccc2scnc12` (tested in a mixture with another compound), the growth inhibition was -7.85%.
